Source: PubChem
KB-3-1 cytotox – KB-3-1 parental cell cytotoxicity. Potency, µM (series often up to 46.1 µM), most hits filed as cytotoxic. actives 1.4% (n = 400,000). KB-3-1 viability, CellTiter-Glo ATP luminescence, 72 h; note: % is set by controls: 0 for no effect and ±100 for the full control effect; nearly all actives have a fitted effect of over 60% in size
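72 h, 37 °C compound treatment of KB-3-1 parental cells; CellTiter-Glo added, 10 min, luminescence read. Data corrected against DMSO-only plates and normalized before curve fitting.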
HT1080 IDH1KD tx – kills HT-1080 cells with IDH1 knockdown. Potency, µM (series often up to 46.1 µM), for the others: at the highest dose activity, negative = toxicity, hits mostly cytotoxic. AID 686971. HT-1080 IDH1 knockdown viability, ATP luminescence, 48 h. actives 2% (n = 360,000);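 note: 0% = DMSO wells and -100% = cell-free medium wells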
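Knockdown cells (IDH1KD HT-1080) received compounds 2 h after plating at 750 cells/well and were kept 48 h at 37 °C in 5% FBS RPMI. A CellTiter-Glo luminescence read gave % activity for curve fitting.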
TGFb inhibitor – inhibitors of TGF-b signaling | HepG2 CAGA-GFP TGF-b/SMAD3 reporter, GFP fluorescence, 18 h; TGF-beta stimulated, 500 pg/mL final | actives 1.2% (n = 410,000) | AID 588855 | Potency, µM (doses to about 46.1 µM), for the others: at the highest dose activity, negative = inhibition, hits mostly inhibitors; note: % is set by controls: 0 for no effect and ±100 for the full control effect; nearly all actives have a fitted effect of over 65% in size
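TGF-beta reporter screen: HEPG2 CAGA-GFP, 1% FBS, 500 pg/mL TGF-beta final, 18 h; per-cell GFP summed per well; curves fitted and categorized by class.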
KB-V1 MDR tox – KB-V1 MDR subline cytotoxicity. Potency, µM (doses to about 46.1 µM), actives largely listed as cytotoxic. actives 3.4% (n = 400,000). KB-V1 MDR cells viability, CellTiter-Glo, 72 h; note: % is set by controls: 0 for no effect and ±100 for the full control effect; nearly all actives have a fitted effect of over 60% in size
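Potencies derive from concentration-effect curves fitted to normalized luminescence (CellTiter-Glo) of KB-V1 cells treated for 72 h at 37 degrees C in phenol-red-free DMEM containing 10% FBS.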
HT1080NT lethal – kills 2HG-producing HT-1080-NT fibrosarcoma cells; HT-1080-NT fibrosarcoma viability, CellTiter-Glo ATP luminescence, 48 h; Potency, µM (series often up to 46.1 µM), inactives show at the top dose activity, negative = less viability, actives largely listed as cytotoxic; actives 1.6% (n = 360,000);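 note: NT is the 2HG producing partner of a matched IDH1 knockdown line; 0% = DMSO-treated cells and -100% = media-only wells without cells; nearly all actives have a fitted effect of over 55% in size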
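Luminescent CellTiter-Glo readout after 48 hours of compound exposure at 37 degrees C defined viability of HT-1080-NT cells. Activity was normalized to DMSO wells and cell-free media wells; concentration-response curves were fitted and assigned curve classes.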
HepG2 tox – HepG2 cytotoxicity, counter-screen for TGF-b inhibitors; HepG2 CAGA-GFP viability, ATP luminescence, 18 h; Potency, µM (series often up to 46.1 µM), for inactives: at the highest dose activity change, negative = cytotoxicity, usual class: cytotoxic; actives 0.76% (n = 410,000); AID 588856
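HepG2 CAGA-GFP cells (1000/well, DMEM with 1% FBS) received compound, then TGF-beta at 500 pg/mL final, and were incubated 18 hours at 37 degrees C. Viability was read by CellTiter-Glo luminescence. Media-only wells were set as complete cell-killing and DMSO as no toxicity.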
Starred values were filed as active, the others as inactive; i = inactive; ? = inconclusive; . = not tested or not shown; [ ] = remark or other dose. Compounds with a hit are over-represented: about 6.6% of the library has one in this group of screens. Calls come from the whole dose curve; as a rule, active = well fitted curve in the direction sought with a large enough effect; inconclusive = small, poorly fitted or top-dose-only effect, or another doubt; inactive = no such curve, though single readings can be large; an effect the other way counts as inactive or inconclusive. Potency is the fitted concentration of half-maximal effect.

SMILES	KB-3-1 cytotox	HT1080 IDH1KD tx	TGFb inhibitor	KB-V1 MDR tox	HT1080NT lethal	HepG2 tox
Cc1ccc(NC(=O)CCn2c(=O)c3cccn3c3ccccc32)c(Cl)c1	.	.	?	.	.	-24.5%
CN(C)CCCNc1cc(C(C)(C)C)nc2c(-c3ccc(Cl)cc3)cnn12	i	11.6µM*	22.4µM*	?	18.4µM*	-103.1%
COc1ccc2cc(C3CC(c4ccco4)=NN3S(=O)(=O)c3ccccc3)c(Cl)nc2c1 (centres undefined)	i	9.5%	21.3%	14.6µM*	4.4%	-6.6%
COCCNC(=O)C1=C(N)C(C(=O)Nc2ccc(C)c(S(=O)(=O)N3CCCCC3)c2)SC1=Nc1ccc(C)cc1C (centres undefined)	i	?	?	i	12.6µM*	-25.2%
Cc1cc(CN(C)Cc2cn(C)nc2-c2ccc(Oc3ccccc3)cc2)on1	i	-10.9%	-23.7%	9.2µM*	0.0%	-12.5%
CC1C(=O)N(Cc2cn(CCC3OCCCO3)nn2)CCS(=O)(=O)N1Cc1ccc(-c2ccc(F)cc2)cc1 (centres undefined)	i	-15.1%	-18.7%	i	4.1%	-13.8%
CC(C)Oc1ccc(CNC(=O)c2ccc3nc(Cc4ccccc4)oc3c2)cc1	i	.	?	i	.	-31.2%
O=C(CC1Sc2ccccc2NC1=O)NNc1ccc(F)cc1 (centres undefined)	.	7.31µM*	-5.7%	.	?	2.4%
CC1C(=O)N2CCCc3cc(NC(=O)C(=O)NCCCc4ccccc4)cc1c32 (centres undefined)	?	-19.2%	-3.2%	?	-8.1%	-41.1%
CCOc1ccc2nc(N3CCCC(C(=O)NCCCN4CCCCC4)C3)sc2c1 (centres undefined)	?	?	-4.0%	?	18.4µM*	-35.2%
CCCNC(=S)Nc1ccc(Br)cc1	i	6.7%[9.24 µM]	?	i	-1.5%	10.8%
S=C1SCN(Cc2ccccc2)CN1Cc1ccccc1	i	7.6%	?	i	8.7%	-52.2%
Cc1ccc2nc(CSc3nnc(NC(=O)c4ccc(C(C)(C)C)cc4)s3)cc(=O)n2c1	.	.	0.9%	.	.	-18.9%
CCOC(=O)c1cccc(NC(=O)c2ncoc2-c2ccco2)c1	i	.	-9.4%	i	.	-26.5%
Cc1c(Nc2cc(Cl)c3nonc3c2[N+](=O)[O-])c(=O)n(-c2ccccc2)n1C	?	?	?	i	3.66µM*	-84.0%
O=C(Nc1cccc(Cl)c1Cl)c1cc2nc(-c3ccc4c(c3)OCO4)cc(C(F)(F)F)n2n1	?	.	0.9%	i	.	2.0%
COc1ccc(-c2cc(NC=O)c3ncc(-c4cccc(C(=O)NCCN(C)C)c4)n3c2)cc1	i	?	?	i	?	-25.0%
Cc1cc(=O)n(Cc2cccc(Cl)c2)c2c1c(C)nn2C	i	.	-6.1%	i	.	-17.4%
CC(Oc1ccc(Cl)cc1)C(=O)Nc1sccc1C(N)=O (centres undefined)	i	-9.5%	?	9.2µM*	-14.8%	-0.4%
c1ccc(Cc2nnc3sc(-c4cccs4)nn23)cc1	i	12.9%	-18.0%	?	3.7%	-16.7%
Cc1ccc(Cl)cc1NC(=O)Cn1cc(S(=O)(=O)Cc2ccccc2Cl)c2ccccc21	i	.	0.0%	?	.	-28.9%
COc1cccc(-c2ccc3c(N)c(C(=O)NCc4ccc(Cl)cc4)sc3n2)c1	i	.	?	i	.	-17.1%
Cc1ccccc1NC1=C(Cl)C(=O)OC1OC(=O)c1ccco1 (centres undefined)	i	11.2µM*	-22.8%	i	?	-38.3%
CCOc1ccccc1NC(=O)CCN(c1ccc(C)cc1)S(=O)(=O)c1ccccc1	?	-23.7%	11.9%	2.59µM*	-11.6%	1.1%
